CYP2C19 inh: blockers of cytochrome P450 2C19 activity – biochemical, luminescence, ADME assay, primary screen; P33261; CYP2C19 Supersomes, luciferin-H EGE luminescence, 30 min; inhibition, % at 5 µM; 21% of 96,000 active; AID 778, 2007;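 active = CYP2C19 inhibition above a set limit at 5 µM in the primary screen, cut at about 50% in these data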;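 note: plate controls were negative control wells for no effect and 2.5 mM tranylcypromine positive control for full effect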
CYP2C19 activ: human CYP2C19 activators, primary screen, biochemical, luminescence | AID 1025, 2008 | 96,000 tested, under 10 active | activation factor at 5 µM | recombinant CYP2C19, luciferin-H EGE luminescence; hits give high values; 0 = fully inhibited enzyme, 1 = untreated enzyme;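 active = activation factor of at least 2 at 5 µM in the primary screen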;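 note: 0 = wells with 2.5 mM tranylcypromine and 1 = vehicle-only wells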
CYP2C9 activ: human CYP2C9 activators, primary screen, biochemical, luminescence | Cytochrome P450 2C9 (Homo sapiens), P11712 | 1.4% of 96,000 active | activation factor at 5 µM | AID 1024, 2008 | recombinant CYP2C9, luciferin-H conversion; hits give high values; factor 1 = untreated enzyme, 0 = blocked;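 active = activation factor of 2 or more for CYP2C9 at a 5 µM dose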;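 note: 0 = sulfaphenazole-blocked wells and 1 = vehicle-only wells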
EphB4 antag: EphB4-ephrin-B2 interaction antagonists, primary screen, biochemical, TNYL-RAW peptide probe, fluorescence polarization; EphB4 LBD / TNYL-RAW-Alexa532 peptide; inhibition, % at 7 µM; 0.15% of 97,000 active; AID 720, 2007;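 active = inhibition above the screen-wide mean inhibition plus 3 SD, cut at about 15% in these data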;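 note: 0% = DMSO wells and 100% = excess unlabeled TNYL-RAW peptide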
Target sequence (P54760 whole entry, looked up, the tested form may be a part): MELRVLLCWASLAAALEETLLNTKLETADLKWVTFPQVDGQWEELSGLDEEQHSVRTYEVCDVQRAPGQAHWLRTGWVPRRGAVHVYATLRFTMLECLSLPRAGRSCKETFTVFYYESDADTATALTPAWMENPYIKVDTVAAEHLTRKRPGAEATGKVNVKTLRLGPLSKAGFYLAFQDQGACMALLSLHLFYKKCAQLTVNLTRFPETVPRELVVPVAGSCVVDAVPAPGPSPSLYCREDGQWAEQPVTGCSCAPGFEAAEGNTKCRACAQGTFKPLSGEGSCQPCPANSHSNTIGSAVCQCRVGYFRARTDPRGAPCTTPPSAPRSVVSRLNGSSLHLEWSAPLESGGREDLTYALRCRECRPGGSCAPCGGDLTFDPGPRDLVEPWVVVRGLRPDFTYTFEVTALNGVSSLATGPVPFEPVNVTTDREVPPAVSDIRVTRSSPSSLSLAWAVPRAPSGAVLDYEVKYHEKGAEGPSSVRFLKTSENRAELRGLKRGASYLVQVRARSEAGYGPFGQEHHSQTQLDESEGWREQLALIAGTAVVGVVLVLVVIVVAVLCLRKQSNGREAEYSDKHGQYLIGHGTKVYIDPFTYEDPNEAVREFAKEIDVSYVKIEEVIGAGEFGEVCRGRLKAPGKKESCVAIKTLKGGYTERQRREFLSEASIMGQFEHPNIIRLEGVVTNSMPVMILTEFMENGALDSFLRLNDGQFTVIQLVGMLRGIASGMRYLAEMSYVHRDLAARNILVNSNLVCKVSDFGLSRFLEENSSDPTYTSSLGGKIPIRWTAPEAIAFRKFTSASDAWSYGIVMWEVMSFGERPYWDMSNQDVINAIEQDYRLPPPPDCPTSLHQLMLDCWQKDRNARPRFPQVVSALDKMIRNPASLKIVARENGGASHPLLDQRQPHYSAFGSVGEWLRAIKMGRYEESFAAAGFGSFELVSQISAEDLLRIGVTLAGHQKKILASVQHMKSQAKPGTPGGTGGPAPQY
CYP2C9 inhib: blockers of cytochrome P450 2C9 activity – biochemical, luminescence, ADME assay, primary screen. P11712. CYP2C9 Supersomes, luciferin-H conversion. inhibition, % at 5 µM. 20% of 96,000 active. AID 777, 2007;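 active = blocking of liver enzyme CYP2C9 beyond about 50% at 5 µM, limit read from the data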
* marks the source's active call; other numbers are inactive results. Sampled rows, rich in hits. Any-hit rate of the full collection: about 27%.

Screening Clc1ccc(C2N3CCCN23)c(Cl)c1 (configuration not stated) returned CYP2C19 inh 0, CYP2C19 activ 1, CYP2C9 activ 0.9, EphB4 antag 2 and CYP2C9 inhib 8.
For CC(=O)c1ccc2c(c1)C1C(Cl)C(Sc3ccccc3[N+](=O)[O-])CC1C(c1ccccc1)N2 (configuration not stated) the results were CYP2C19 inh 44, CYP2C19 activ 0.6, CYP2C9 activ 0.3, EphB4 antag 6 and CYP2C9 inhib 74*.
Screening O=C(C1CC(c2ccc(Cl)c(Cl)c2)=NO1)N1CCC2(CC1)OCCO2 (configuration not stated) returned CYP2C19 inh 96*, CYP2C19 activ 0, CYP2C9 activ 1.8, EphB4 antag -8 and CYP2C9 inhib -84.
Screening CCC(=Nc1ccc2c(c1)CCC2)c1c(O)n(C)c(=O)n(C)c1=O returned CYP2C19 inh -6, CYP2C19 activ 1.1, CYP2C9 activ 1 and CYP2C9 inhib 1.
Screening CCC(=NCc1ccc(F)cc1)c1c(O)n(C)c(=O)n(C)c1=O returned CYP2C19 inh 84*, CYP2C19 activ 0.2, CYP2C9 activ 0.3, EphB4 antag 7 and CYP2C9 inhib 67*.
COc1ccc(P2(=O)Nc3ccccc3N2)cc1 was read as CYP2C19 inh 4, CYP2C19 activ 1, CYP2C9 activ 1, EphB4 antag -2 and CYP2C9 inhib -3.
`COc1ccc(C(CC(=O)N2CCC3(CC2)OCCO3)NS(=O)(=O)c2ccc(OC)cc2)cc1` (configuration not stated) gave CYP2C19 inh 30, CYP2C19 activ 0.7, CYP2C9 activ 0.9 and CYP2C9 inhib 13.
For Cc1ccc(-n2c(O)c(C=NC3CCCC3)c(=O)[nH]c2=O)c(C)c1 the results were CYP2C19 inh 94*, CYP2C19 activ 0.1, CYP2C9 activ 0.9, EphB4 antag -6 and CYP2C9 inhib 10.
For Cc1ccc(-n2c(O)c(C=NC3CCCCC3N)c(=O)[nH]c2=O)cc1C (configuration not stated) the results were CYP2C19 inh -3, CYP2C19 activ 1, CYP2C9 activ 1, EphB4 antag 1 and CYP2C9 inhib 2.
Fc1ccc(CCNCc2ccccc2Cl)cc1 was read as CYP2C19 inh 96*, CYP2C19 activ 0, CYP2C9 activ 0.9, EphB4 antag -1 and CYP2C9 inhib 10.
`CCOc1ccc(N=C2SCCCN2C)cc1` gave EphB4 antag 0.
Screening CCCCn1c(O)c(C(CC)=NCc2ccc3c(c2)OCO3)c(=O)[nH]c1=O returned CYP2C19 inh 74*, CYP2C19 activ 0.3, CYP2C9 activ 0.2, EphB4 antag 1 and CYP2C9 inhib 82*.
Screening O=C(Cn1nc(Cc2cccnc2)c2ccccc2c1=O)N1CCC2(CC1)OCCO2 returned CYP2C19 inh 22, CYP2C19 activ 0.8, CYP2C9 activ 0.2 and CYP2C9 inhib 80*.
For CN1C(=O)C(Cc2nc3ccccc3c(=O)n2-c2ccccc2)c2ccccc21 (configuration not stated) the results were CYP2C19 inh 26, CYP2C19 activ 0.7, CYP2C9 activ 0.6, EphB4 antag -13 and CYP2C9 inhib 44.
`CCCc1[nH]nc2c1C1(C(=O)N(Cc3ccccc3)c3ccccc31)C(C(=O)OC)=C(N)O2` (configuration not stated) gave CYP2C19 inh 11, CYP2C19 activ 0.9, CYP2C9 activ 0.6, EphB4 antag -2 and CYP2C9 inhib 39.
`O=C(Nc1ccc(Cl)cc1)O/N=C(\c1ccccc1)c1ccccn1` gave CYP2C19 inh 18, CYP2C19 activ 0.8, CYP2C9 activ 0.4, EphB4 antag -2 and CYP2C9 inhib 57*.
CCCCn1c(C)c(C(=O)O)c2cc(OC)ccc21 was read as CYP2C19 inh 38, CYP2C19 activ 0.6, CYP2C9 activ 1.1, EphB4 antag 5 and CYP2C9 inhib -14.
For CC(=NCc1cccnc1)c1c(O)n(-c2ccccc2C)c(=O)[nH]c1=O the results were CYP2C19 inh 84*, CYP2C19 activ 0.2, CYP2C9 activ 0.4, EphB4 antag 5 and CYP2C9 inhib 60*.
Screening O=C(c1cccs1)c1cn(Cc2ccccc2Cl)c2ccccc12 returned CYP2C19 inh 13, CYP2C19 activ 0.9, CYP2C9 activ 0.4, EphB4 antag -1 and CYP2C9 inhib 62*.
`Nc1ccc2c(c1)oc1ccccc12` gave CYP2C19 inh 22, CYP2C19 activ 0.8, CYP2C9 activ 0.8, EphB4 antag 0 and CYP2C9 inhib 21.
Screening Cc1sc2nc(COC(=O)Cc3ccccc3)[nH]c(=O)c2c1C returned CYP2C19 inh 40, CYP2C19 activ 0.6, CYP2C9 activ 0.4, EphB4 antag 7 and CYP2C9 inhib 60*.
Nc1ccccc1C(=O)c1ccccc1 was read as CYP2C19 inh 24, CYP2C19 activ 0.8, CYP2C9 activ 1, EphB4 antag 5 and CYP2C9 inhib 4.
Screening Cc1ccc2c(c1)N(CCC(=O)N1CCC3(CC1)OCCO3)C(=O)C(C)O2 (configuration not stated) returned CYP2C19 inh 89*, CYP2C19 activ 0.1, CYP2C9 activ 1.3, EphB4 antag -4 and CYP2C9 inhib -30.
For CSc1ncc(/C=C2/C(=O)NC(=O)N(C3CCCCC3)C2=O)cn1 the results were CYP2C19 inh 14, CYP2C19 activ 0.9, CYP2C9 activ 0.9, EphB4 antag -15 and CYP2C9 inhib 12.
Screening COc1ccc(C2SCC(=O)Nc3c2c(C)nn3-c2ccccc2)cc1OC (configuration not stated) returned CYP2C19 inh 33, CYP2C19 activ 0.7, CYP2C9 activ 0.7, EphB4 antag -8 and CYP2C9 inhib 25.
Screening N#CC1=C(N)Oc2c(c(=O)oc3ccccc23)C1c1cccnc1 (configuration not stated) returned CYP2C19 inh -9, CYP2C19 activ 1.1, CYP2C9 activ 0.4 and CYP2C9 inhib 64*.
`CC(=NCc1cccnc1)c1c(O)n(C2CCCCC2)c(=O)[nH]c1=O` gave CYP2C19 inh 99*, CYP2C19 activ 0, CYP2C9 activ 0.5, EphB4 antag 3 and CYP2C9 inhib 51*.
For CCC(=NCCCN(CC)CC)c1c(O)n(C2CCCCC2)c(=O)[nH]c1=O the results were CYP2C19 inh 56*, CYP2C19 activ 0.4, CYP2C9 activ 0.9, EphB4 antag -7 and CYP2C9 inhib 8.
COC(=O)C(O)(c1ccc(N(C)S(=O)(=O)c2ccccc2)cc1)C(F)(F)F (configuration not stated) was read as CYP2C19 inh 92*, CYP2C19 activ 0.1, CYP2C9 activ 0.1 and CYP2C9 inhib 88*.
